Measurements published in PubChem BioAssay AID1159580 (chemical genetic matrix, 2015).
Hit rate of the full screen: of about 5,500 compounds, about 2,000 (36%) were called active. Roughly 18% stayed inconclusive and do not appear here. Cut-off read from the data, not from the text of the source: active = normalized growth mostly below about 0.91 (no sharp cut-off); inconclusive = no clear call, values can overlap the other calls; inactive = mostly above about 0.92. Some of the results follow.

Experiment: chemical genetic growth profiling, strain panel (AID 1159580);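 note: tested at 20 µM; growth read once vehicle control cultures reached saturation at 30 °C; 1 = growth at the plate median or of vehicle wells; lower values mean less growth of the strain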
Details: growth OD

Measured: normalized growth

OC(Cn1cncn1)(Cn1cncn1)c1ccc(F)cc1F
inactive: S. cerevisiae deletion strains, locus YJL187C, strain SWE1, hits give low values 1 | S. cerevisiae deletion strains, locus YJR043C, strain POL32, hits give low values 0.988 | S. cerevisiae deletion strains, locus YJR075W, strain HOC1, hits give low values 1.01 | S. cerevisiae deletion strains, locus YKL009W, strain mrt4, hits give low values 0.994 | S. cerevisiae deletion strains, locus YKL068W, hits give low values 0.996 | S. cerevisiae deletion strains, locus YKL085W, strain MDH1 (second series), hits give low values 0.985 | S. cerevisiae deletion strains, locus YKL085W, strain MDH1, hits give low values 0.985 | S. cerevisiae deletion strains, locus YKL160W, strain elf1, hits give low values 0.992 | S. cerevisiae deletion strains, locus YKL190W, strain CNB1, hits give low values 0.997 | S. cerevisiae deletion strains, locus YKR001C, strain vps1, hits give low values 1.05 | S. cerevisiae deletion strains, locus YKR026C, strain gcn3, hits give low values 0.999 | S. cerevisiae deletion strains, locus YKR091W, strain srl3, hits give low values 1.01 | S. cerevisiae deletion strains, locus YLL001W, strain dnm1, hits give low values 1.01 | S. cerevisiae deletion strains, locus YLL026W, hits give low values 0.999 | S. cerevisiae deletion strains, locus YLL041C, strain sdh2, hits give low values 1.01 | S. cerevisiae deletion strains, locus YLR027C, strain aat2, hits give low values 1 | S. cerevisiae deletion strains, locus YLR058C, strain SHM2, hits give low values 1 | S. cerevisiae deletion strains, locus YLR102C, strain apc9, hits give low values 1 | S. cerevisiae deletion strains, locus YLR221C, strain rsa3, hits give low values 0.996 | S. cerevisiae deletion strains, locus YLR258W, strain gsy2, hits give low values 1 | S. cerevisiae deletion strains, locus YLR262C, strain YPT6, hits give low values 0.634 | S. cerevisiae deletion strains, locus YLR268W, strain sec22, hits give low values 0.969 | S. cerevisiae deletion strains, locus YLR320W, strain mms22, hits give low values 0.956 | S. cerevisiae deletion strains, locus YLR330W, strain CHS5, hits give low values 0.99 | S. cerevisiae deletion strains, locus YLR342W, strain FKS1 (second series), hits give low values 1 | S. cerevisiae deletion strains, locus YLR342W, strain FKS1, hits give low values 1.01 | S. cerevisiae deletion strains, locus YLR357W, strain rsc2, hits give low values 1.02 | S. cerevisiae deletion strains, locus YLR370C, strain arc18, hits give low values 1 | S. cerevisiae deletion strains, locus YLR371W, strain rom2, hits give low values 1 | S. cerevisiae deletion strains, locus YLR384C, strain iki3, hits give low values 1 | S. cerevisiae deletion strains, locus YLR418C, strain cdc73, hits give low values 1.01 | S. cerevisiae deletion strains, locus YML016C, strain PPZ1, hits give low values 0.998 | S. cerevisiae deletion strains, locus YML032C, strain rad52, hits give low values 0.995 | S. cerevisiae deletion strains, locus YML120C, strain ndi1, hits give low values 1 | S. cerevisiae deletion strains, locus YML124C, strain tub3, hits give low values 1 | S. cerevisiae deletion strains, locus YMR058W, strain fet3, hits give low values 0.987 | S. cerevisiae deletion strains, locus YMR078C, strain ctf18, hits give low values 0.992 | S. cerevisiae deletion strains, locus YMR125W, strain sto1, hits give low values 1.03 | S. cerevisiae deletion strains, locus YMR129W, hits give low values 1.01 | S. cerevisiae deletion strains, locus YMR205C, strain PFK2, hits give low values 0.988 | S. cerevisiae deletion strains, locus YMR223W, strain ubp8, hits give low values 0.98 | S. cerevisiae deletion strains, locus YMR231W, strain pep5, hits give low values 0.943 | S. cerevisiae deletion strains, locus YMR263W, strain SAP30, hits give low values 0.988 | S. cerevisiae deletion strains, locus YMR307W, strain GAS1, hits give low values 1.25 | S. cerevisiae deletion strains, locus YNL067W, strain RPL9B, hits give low values 1.03 | S. cerevisiae deletion strains, locus YNL071W, strain lat1, hits give low values 1 | S. cerevisiae deletion strains, locus YNL128W, strain TEP1, hits give low values 0.965 | S. cerevisiae deletion strains, locus YNL209W, strain ssb2, hits give low values 1.01 | S. cerevisiae deletion strains, locus YNL233W, strain BNI4, hits give low values 1.01 | S. cerevisiae deletion strains, locus YNL248C, strain rpa49, hits give low values 0.994 | S. cerevisiae deletion strains, locus YNL250W, strain rad50, hits give low values 0.976 | S. cerevisiae deletion strains, locus YNL271C, strain bni1, hits give low values 0.98 | S. cerevisiae deletion strains, locus YNL298W, strain CLA4, hits give low values 0.958 | S. cerevisiae deletion strains, locus YNL307C, strain MCK1, hits give low values 1.01 | S. cerevisiae deletion strains, locus YNL322C, strain KRE1 (second series), hits give low values 0.996 | S. cerevisiae deletion strains, locus YNR049C, strain mso1, hits give low values 1.01 | S. cerevisiae deletion strains, locus YNR052C, strain pop2, hits give low values 0.979 | S. cerevisiae deletion strains, locus YOL006C, strain TOP1, hits give low values 0.971 | S. cerevisiae deletion strains, locus YOL012C, strain htz1 1.07 | S. cerevisiae deletion strains, locus YOL147C, strain pex11, hits give low values 1.01 | S. cerevisiae deletion strains, locus YOR001W, strain rrp6, hits give low values 0.994 | S. cerevisiae deletion strains, locus YOR061W, strain CKA2, hits give low values 1 | S. cerevisiae deletion strains, locus YOR069W, strain VPS5, hits give low values 0.992 | S. cerevisiae deletion strains, locus YOR070C, strain gyp1, hits give low values 0.998 | S. cerevisiae deletion strains, locus YOR080W, strain dia2, hits give low values 0.987 | S. cerevisiae deletion strains, locus YOR083W, strain WHI5, hits give low values 0.997 | S. cerevisiae deletion strains, locus YOR106W, strain vam3, hits give low values 0.964 | S. cerevisiae deletion strains, locus YOR136W, strain idh2, hits give low values 0.979 | S. cerevisiae deletion strains, locus YOR144C, strain elg1, hits give low values 1 | S. cerevisiae deletion strains, locus YOR184W, strain ser1, hits give low values 0.964 | S. cerevisiae deletion strains, locus YOR265W, strain rbl2, hits give low values 1 | S. cerevisiae deletion strains, locus YOR270C, strain vph1, hits give low values 0.977 | S. cerevisiae deletion strains, locus YOR290C, strain snf2, hits give low values 1.01 | S. cerevisiae deletion strains, locus YOR316C, strain cot1, hits give low values 0.991 | S. cerevisiae deletion strains, locus YPL051W, strain arl3, hits give low values 0.995 | S. cerevisiae deletion strains, locus YPL078C, strain atp4, hits give low values 0.992 | S. cerevisiae deletion strains, locus YPL240C, strain hsp82, hits give low values 0.998 | S. cerevisiae deletion strains, locus YPL241C, strain CIN2, hits give low values 0.997 | S. cerevisiae deletion strains, locus YPR119W, strain clb2, hits give low values 0.988 | S. cerevisiae deletion strains, locus YPR141C, strain kar3, hits give low values 0.989 | S. cerevisiae deletion strains, locus YPR163C, strain tif3, hits give low values 0.995 | S. cerevisiae deletion strains, locus YPR167C, strain met16, hits give low values 0.98 | S. cerevisiae deletion strains, strain wtn01, hits give low values 0.981 | S. cerevisiae strains, strain wild type, hits give low values 1
active: S. cerevisiae deletion strains, locus YLR039C, strain RIC1, hits give low values 0.635 | S. cerevisiae deletion strains, locus YLR262C, strain YPT6 (second series), hits give low values 0.465 | S. cerevisiae deletion strains, locus YPL106C, strain sse1, hits give low values 0.341
